Structures are written as SMILES. Calls of active or inactive are those of the source.

This assay is described as follows: CREB reporter modulators without forskolin, primary screen, cell-based, PC12, CRE-LacZ reporter, unstimulated (AID 1145). Conditions: no forskolin, luminescence, 4.5 h, higher = more signal, called active from +8 up or from −8 down.
For `CON=C(C)CCC(=O)OC[C@H]1O[C@H](C#Cc2ccccc2)C=C[C@@H]1Oc1ccc(C)cc1`, the z-score was 0.415 (inactive).
The result for `CC(C)(C)N1C(=O)[C@H]2[C@H]3[C@H](O)[C@H](O)CC(=NOC[C@@H](O)COCc4ccco4)[C@@H]3CC[C@H]2C1=O` reads 1.06 (inactive); that for `CO[C@@H]1[C@H](O)CO[C@H]1C=Cc1ccccc1`, -0.164 (inactive); that for `CCN1C(=O)[C@H]2[C@H]3[C@H](O)[C@H](O)CC(=NOCC[C@@H]4C=C[C@H](OC(C)=O)[C@@H](COC(C)=O)O4)[C@@H]3CC[C@H]2C1=O`, 0.0757 (inactive).
For `CO[C@@H](C1CCCCC1)[C@@H](C)[C@H](OCc1cccc(Br)c1)[C@@H](C)CO`, the z-score was 2.93 (inactive).
Then `CCOC(=O)CCN1C(=O)[C@H]2[C@H]3[C@H](O)[C@H](O)CC(=NOCC(C)C)[C@@H]3CC[C@H]2C1=O`, with 0.424 (inactive); and `CCOC(=O)CCN1C(=O)[C@H]2[C@H]3[C@H](O)[C@H](O)CC(=NO[C@@H]4O[C@H](CO)[C@@H](O)[C@H](O)[C@H]4O)[C@@H]3CC[C@H]2C1=O`, with -0.748 (inactive); and `CO[C@H]1COC(=O)CC=C[C@@H](C)COC(=O)[C@H]2CCCN2C(=O)CC=C[C@H]1C`, with -0.837 (inactive).
The result for `CCOC(=O)[C@H](Cc1ccccc1)NC(=O)CCC1CC(OC(=O)NCc2cccc3ccccc23)CC2(CCCC(COC(=O)NCCc3ccccc3OC)O2)O1` (stereo not given in full) reads 0.104 (inactive); that for `Cc1ccc(S(=O)(=O)N[C@@H]2COC(=O)CC=C[C@@H](C)[C@H](NS(=O)(=O)c3ccc(C)cc3)COC(=O)[C@H](C)NC(=O)CC=C[C@H]2C)cc1`, -0.38 (inactive).

The record behind these values is PubChem BioAssay.
